Out of some 190,000 compounds screened, about 3,500 (1.8%) were called active. The list comes from a sample in which actives are over-represented; it also holds similar structures and randomly drawn compounds. Values without a mark were called inactive.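 Rule for the calls: active = inhibition above a set limit, 3 SD over mean compound inhibition (cut at about 8.4% in these data); inactive = the rest.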

What is called inhibition is the change of the read-out against control, counted positive when it falls.

A short description of the assay: RAM signaling blockers in budding yeast – dse1pr::URA3 reporter, 5-FOA selection, primary screen (AID 868).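 Note: 0% = DMSO-only wells with no growth and 100% = 10 µM 1-NA-PP1 full growth; inhibition rescues growth on 5-FOA so higher OD means more RAM inhibition.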 The note with it: S. cerevisiae dse1pr::URA3 reporter, 5-FOA growth OD615, 2 d; at 50 µM; stronger effect = higher value; analog-sensitive cbk1-as2 kinase mutant strain.
As for `COc1ccc2nc(Nc3nc(-c4cc5ccccc5oc4=O)cs3)sc2c1`, the inhibition was 3.98%.

Take `COc1ccc(OCC(=O)Nc2ccc(N3CCC(C)CC3)cc2)cc1`: the inhibition is -0.73%.

Consider `Cc1ccc(C(=O)N/C(=C\c2ccco2)C(=O)N2CCSCC2)cc1C`, for which the inhibition was -0.85%.

In the case of `Clc1ccccc1CSc1nnc(-c2ccco2)c(-c2ccco2)n1`, the inhibition is 16% (active).

As for `Nc1ccccc1SCc1cc([N+](=O)[O-])cc2c1OCOC2`, the inhibition is 0.13%.

For the compound `O=C(c1cccc2ccccc12)N1CCN(c2ccccc2F)CC1`, the inhibition is -0.35%.

Turning to `CCOC(=O)C1(Cc2cccc(OC)c2)CCCN(S(=O)(=O)c2cccnc2)C1` (configuration not stated), the inhibition is 0.14%.

On to `Nc1nc(SCc2ccccc2Cl)n[nH]1`, for which the inhibition is 2.44%.

As to `N/C(Cc1ccc([N+](=O)[O-])cc1)=N\OC(=O)COc1ccc2ccccc2c1`, the inhibition is 12% (active).

In the case of `COC(=O)Cc1csc(Nc2c(C)n(C)n(-c3ccccc3)c2=O)n1`, the inhibition is 1.09%.

Consider `COC(=O)N/N=C/c1ccc(/C=N/NC(=O)OC)cc1`, for which the inhibition is 1.05%.

As for `Cc1ccc(NC(=O)c2ccn(C(=O)Nc3ccccc3)n2)c(C)c1`, the inhibition is 1.13%.

Consider `O=C(c1ccc(Cl)cc1)c1cnc(Nc2ccccc2)s1`, for which the inhibition was 3.49%.

On to `O=C(COC(=O)CSc1nnc(-c2ccc(Cl)cc2)o1)Nc1cc(Cl)cc(Cl)c1`, for which the inhibition was 2.39%.

Take `CN(C)S(=O)(=O)c1cccc(NC(=O)COC(=O)/C=C/c2cccs2)c1`: the inhibition is 0.87%.

Regarding `CCOC(=O)CNc1nc(Cl)nc(Nc2ccccc2)n1`, the inhibition was 5.04%.

On to `O=C(CSc1nc(-c2ccco2)cc(C(F)(F)F)n1)NCc1cccs1`, for which the inhibition is 5.13%.

Take `O=C(NCc1ccc(Cl)cc1)NCc1ccc(Cl)cc1`: the inhibition was 2.41%.

For the compound `CC(C)=CCCC1(C)C=Cc2c(ccc3c2[nH]c2cc(O)c(C)cc23)O1` (configuration not stated), the inhibition is 21.4% (active).

On to `CCOc1ccc2cc(C#N)c(SCC(=O)OC)nc2c1`, for which the inhibition is 1.88%.

For the compound `O=c1c([N+](=O)[O-])cccn1Cc1ccc(F)cc1Cl`, the inhibition was -0.54%.

Regarding `CN1C(=O)/C(=N/OC(=O)c2ccccc2Br)c2ccccc21`, the inhibition was 4.91%.

Consider `COc1cc(C(=O)Nc2cc(C(F)(F)F)ccc2N2CCOCC2)ccc1O`, for which the inhibition is 0.55%.

As for `O=C(c1ccncc1)c1ccc([N+](=O)[O-])cc1`, the inhibition is 0.73%.

Take `Cc1c(Nc2cc(N3CCCC(C)C3)c3nonc3c2[N+](=O)[O-])c(=O)n(-c2ccccc2)n1C` (configuration not stated): the inhibition is 8.7% (active).

Turning to `COc1ccc([N+](=O)[O-])cc1NC(=O)c1ccc(N(Cc2ccccc2C)S(C)(=O)=O)cc1`, the inhibition is 4.39%.

With `CC(C)Oc1ccccc1C(=O)NC(CO)C(=O)O` (configuration not stated), the inhibition is 1.42%.

On to `COc1ccc(OC)c(CNC(=O)c2cc(=O)[nH]c3ccc(S(=O)(=O)N4CCCC4)cc23)c1`, for which the inhibition was 2.57%.

Regarding `O=c1c(-c2ccccc2)cnc2n1CCS2`, the inhibition is 0.49%.

With `CCOC(=O)NN1C(=O)c2ccccc2NC1c1ccccc1O` (configuration not stated), the inhibition was -0.54%.

Consider `O=C(CN1CCN(Cc2ccc(F)cc2Cl)C1=O)NCc1cccs1`, for which the inhibition was 0.13%.

On to `CC(C)Oc1ccc(Cc2n[nH]c(=S)n2Cc2ccccc2)cc1Cl`, for which the inhibition is 9.13% (active).

`COc1ccc(CC(=O)Nc2c3c(nn2-c2cccc(Cl)c2)CS(=O)C3)cc1` (configuration not stated): the inhibition was 2.33%.

As for `CCCCn1ccnc1C(=O)c1cccc(S(=O)(=O)N2c3ccccc3CC2C)c1` (configuration not stated), the inhibition is 11.4% (active).

In the case of `CCOC(=O)C1CCCN(C(=O)/C=C/c2ccc(OC)cc2)C1` (configuration not stated), the inhibition was 0.37%.

`Cc1ccccc1NS(=O)(=O)CCCCC(Cl)(Cl)Cl`: the inhibition was 1.86%.

Regarding `COC(=O)Cc1csc(/N=C/c2c(O)n(-c3cccc(C(F)(F)F)c3)c(=O)c3ccccc23)n1`, the inhibition was 8.86% (active).

In the case of `COc1ccc(S(=O)(=O)NC(C)C(=O)Nc2cccc([N+](=O)[O-])c2)cc1` (configuration not stated), the inhibition was 0.38%.

Regarding `COc1ccc(N2CCN(C(C)=C3C(=O)c4ccccc4C3=O)CC2)cc1`, the inhibition was -1.52%.

`CC(C)CNC(=O)COC(=O)c1ccccc1OCC(=O)Nc1ccc(Br)cc1`: the inhibition was 1.56%.

Take `Cc1ccc(-c2noc(CSc3nnc(-c4ccccc4)n3C)n2)cc1`: the inhibition is 2.09%.

In the case of `Cc1cccc(C(=O)OCC(=O)Nc2sc3c(c2C#N)CCC3)c1`, the inhibition is 3.27%.

On to `O=C1CCCC2=C1C(c1ccccc1)n1c(s/c(=C/c3cccc(F)c3)c1=O)=N2` (configuration not stated), for which the inhibition was 3.98%.

For the compound `CC1CCN(S(=O)(=O)c2ccc(S(=O)(=O)NCc3cccnc3)cc2)CC1`, the inhibition is 0.4%.

With `Cc1nn(-c2ccccc2)c(C)c1/C=C/C(=O)OC(C)C(N)=O` (configuration not stated), the inhibition is 1.08%.

Consider `CCc1ccccc1NC(=O)Cc1cn(C)c2ccccc12`, for which the inhibition was 1.88%.

With `COc1cc(OC)cc(C(=O)Nc2ccc(S(=O)(=O)Nc3cc(C)on3)cc2)c1`, the inhibition was 3.99%.

Consider `O=C(CCC(=O)OCc1cccc(C(=O)Oc2ccccc2)c1)Nc1cccc2ccccc12`, for which the inhibition is 15.2% (active).

For `O=C(Nc1ccc(N2CCN(C(=O)c3cccs3)CC2)cc1)c1cccnc1Cl`, the inhibition is 0.88%.

In the case of `CC(=O)NC1C(Oc2ccc(C)cc2)OC2COC(c3ccco3)OC2C1O` (configuration not stated), the inhibition is 0.78%.

As for `Cc1ccc(-c2csc(NC(=O)c3cccs3)n2)cc1`, the inhibition is 3.07%.

With `NC(=O)CCC(NS(=O)(=O)c1ccc(Cl)cc1)C(=O)NCc1ccccc1Cl` (configuration not stated), the inhibition is 2.16%.

With `Cc1c(C=O)c2ccccc2n1CC(=O)O`, the inhibition was 0%.

In the case of `CC1=C(C(=O)OCc2ccccc2)C(c2ccc(C(F)(F)F)cc2)NC(=O)N1CCCCCC(=O)O` (configuration not stated), the inhibition is 7.19%.

Consider `C=CCc1ccccc1OCC(=O)N/N=C/c1ccccc1OCC`, for which the inhibition was 12.4% (active).

`CCC[C@@H]1C[C@@]1(CCC)[C@@H](NC(=O)c1ccccc1)c1ccc(C(=O)OC)cc1`: the inhibition is 9.65% (active).

Consider `N#C/C(=C(/O)COC(=O)COc1ccc(Cl)cc1)c1nc2ccccc2[nH]1`, for which the inhibition was 3.15%.

Take `CC1CCCN(CC(O)COCc2ccccc2)C1` (configuration not stated): the inhibition was 3.48%.

As to `O=C(NNC(=S)NCc1ccccc1)c1ccc(OC(F)F)cc1`, the inhibition was 1.5%.

For `COC(=O)CCSc1cc([N+](=O)[O-])cc2c1c(C1OCCS1)nn2-c1ccccc1` (configuration not stated), the inhibition is 17.6% (active).

Consider `CCOc1ccc(/C=N/OCC(=O)NCc2cccs2)cc1`, for which the inhibition is 0.76%.

With `COc1ccc(/C=C2/SC(=O)N(CCCCCC(=O)Nc3ccccc3C(=O)O)C2=S)cc1`, the inhibition is 9.16% (active).

Take `CCCCCOc1ccc(CSC2=NCCN2)cc1[N+](=O)[O-]`: the inhibition was -0.98%.

`Cc1ccccc1C(=O)OC1OC(=O)C(Cl)=C1Nc1ccccc1` (configuration not stated): the inhibition is 6.67%.

On to `N#Cc1ccc(C(=O)Nc2nc(-c3cccs3)c(C(=O)C(F)(F)F)s2)cc1`, for which the inhibition is 3.01%.

For `CCOC(=O)/C(C#N)=C/c1ccc(N2CCN(Cc3ccccc3)CC2)cc1`, the inhibition is -1.52%.

On to `O=C(COC(=O)c1cnccn1)Nc1cccc2ccccc12`, for which the inhibition was -0.14%.

Values taken from PubChem BioAssay AID868 (SRMLSC, 2007).
